# Source: paper PMC7862700, “An all-to-all approach to the identification of sequence-specific readers for epigenetic DNA modifications on cytosine”
# Columns and labels:
# Experiment in all cases: DAPPL (digital affinity profiling via proximity ligation, sequencing); 10 mM Tris-HCl pH 7.5, 50 mM NaCl, 1 mM DTT, 4% glycerol, room temperature, 30 min; GST-TFs on glutathione beads, 16-mer random dsDNA library, 0.1% formaldehyde crosslink after washing; high values mean tight binding
# FEV = target: T1, FEV (Homo sapiens, UniProt Q99581 1-238); conditions: protein: recombinant; tags: N-terminal GST; dsDNA, one strand shown
# T1 sequence: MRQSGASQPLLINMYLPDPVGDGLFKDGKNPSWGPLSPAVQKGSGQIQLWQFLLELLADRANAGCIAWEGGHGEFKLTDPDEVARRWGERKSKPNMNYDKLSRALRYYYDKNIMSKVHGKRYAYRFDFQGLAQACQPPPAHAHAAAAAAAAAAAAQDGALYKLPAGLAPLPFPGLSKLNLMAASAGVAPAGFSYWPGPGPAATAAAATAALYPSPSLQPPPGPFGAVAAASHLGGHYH
# Procedure, shortened: (§1)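 After expression in yeast as GST fusions, human transcription factors were bound to glutathione beads, DNA-barcoded and mixed with a tag-only sample. The pools were incubated with 200 nmole of a 16-mer random double-stranded DNA library in Tris/NaCl/DTT/glycerol buffer (30 min, room temperature), washed and crosslinked with 0.1% formaldehyde. Proximity ligation with BsaI/T4 ligase ran for 1 h at 37 °C, before PCR amplification and sequencing on an Illumina NextSeq500. Binding signal is a hexamer's read frequency for a factor divided by its frequency for the tag-only sample.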
# ETV5 = ETV5 (Homo sapiens, UniProt P41161 1-510); conditions: protein: recombinant; tags: N-terminal GST; dsDNA, one strand shown
# Procedure, shortened: as §1
# HSF1 = HSF1 (Homo sapiens, UniProt Q00613 1-529); conditions: protein: recombinant; tags: N-terminal GST; chain copies: 3; dsDNA, one strand shown
# Procedure, shortened: as §1
# SPIC = target: T2, SPIC (Homo sapiens, UniProt Q8N5J4 1-248); conditions: protein: recombinant; tags: N-terminal GST; dsDNA, one strand shown
# T2 sequence: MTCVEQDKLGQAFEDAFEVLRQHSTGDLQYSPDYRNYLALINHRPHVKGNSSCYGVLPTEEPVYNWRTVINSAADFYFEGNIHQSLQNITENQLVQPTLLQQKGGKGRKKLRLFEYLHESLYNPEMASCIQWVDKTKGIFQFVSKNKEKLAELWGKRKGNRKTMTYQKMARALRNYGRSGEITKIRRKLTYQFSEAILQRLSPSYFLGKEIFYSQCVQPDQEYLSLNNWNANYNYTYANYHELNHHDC
# Procedure, shortened: as §1
# ELF4 = ELF4 (Homo sapiens, UniProt Q99607 1-663); conditions: protein: recombinant; tags: N-terminal GST; dsDNA, one strand shown
# Procedure, shortened: as §1
# ELK4 = target: T3, ELK4 (Homo sapiens, UniProt P28324-2 1-405); conditions: protein: recombinant; tags: N-terminal GST; dsDNA, one strand shown
# T3 sequence: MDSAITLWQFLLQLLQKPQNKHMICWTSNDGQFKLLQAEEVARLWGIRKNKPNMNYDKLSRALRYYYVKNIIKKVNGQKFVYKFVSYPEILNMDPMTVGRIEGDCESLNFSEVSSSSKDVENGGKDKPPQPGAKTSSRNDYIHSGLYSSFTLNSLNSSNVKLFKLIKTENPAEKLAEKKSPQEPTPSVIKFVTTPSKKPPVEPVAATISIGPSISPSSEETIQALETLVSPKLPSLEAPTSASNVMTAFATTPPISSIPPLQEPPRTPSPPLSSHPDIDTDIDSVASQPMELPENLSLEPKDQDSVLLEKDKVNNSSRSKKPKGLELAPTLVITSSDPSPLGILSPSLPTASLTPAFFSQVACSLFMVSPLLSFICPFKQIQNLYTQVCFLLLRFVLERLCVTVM
# Procedure, shortened: as §1
# ETV2 = target: T4, ETV2 (Homo sapiens, UniProt O00321 1-342); conditions: protein: recombinant; tags: N-terminal GST; dsDNA, one strand shown
# T4 sequence: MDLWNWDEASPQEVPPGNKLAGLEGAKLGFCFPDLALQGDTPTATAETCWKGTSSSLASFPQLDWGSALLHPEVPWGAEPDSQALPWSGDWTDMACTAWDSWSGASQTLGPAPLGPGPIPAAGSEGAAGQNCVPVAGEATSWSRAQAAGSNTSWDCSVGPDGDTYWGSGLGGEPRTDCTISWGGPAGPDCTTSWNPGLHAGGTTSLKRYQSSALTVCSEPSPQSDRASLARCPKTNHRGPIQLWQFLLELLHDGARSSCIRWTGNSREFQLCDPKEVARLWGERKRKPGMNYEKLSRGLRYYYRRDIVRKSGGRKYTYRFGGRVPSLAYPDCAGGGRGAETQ
# Procedure, shortened: as §1
# ELF3 = target: T5, ELF3 (Homo sapiens, UniProt P78545 1-371); conditions: protein: recombinant; tags: N-terminal GST; dsDNA, one strand shown
# T5 sequence: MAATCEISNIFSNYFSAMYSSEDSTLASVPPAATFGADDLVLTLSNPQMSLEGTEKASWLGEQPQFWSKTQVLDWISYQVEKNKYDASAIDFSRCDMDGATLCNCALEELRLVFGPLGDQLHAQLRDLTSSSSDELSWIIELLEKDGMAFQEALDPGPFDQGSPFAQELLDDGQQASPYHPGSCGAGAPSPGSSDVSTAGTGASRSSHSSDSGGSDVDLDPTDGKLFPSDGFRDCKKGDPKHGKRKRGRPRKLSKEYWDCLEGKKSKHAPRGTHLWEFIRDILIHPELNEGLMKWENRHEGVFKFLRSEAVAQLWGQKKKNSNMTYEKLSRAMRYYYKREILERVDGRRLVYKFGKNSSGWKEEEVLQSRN
# Procedure, shortened: as §1
# CRX = CRX (Homo sapiens, UniProt O43186 1-299); conditions: protein: recombinant; tags: N-terminal GST; dsDNA, one strand shown
# Procedure, shortened: as §1
# ETV1 = ETV1 (Homo sapiens, UniProt P50549 1-477); conditions: protein: recombinant; tags: N-terminal GST; dsDNA, one strand shown
# Procedure, shortened: as §1
# Sequence of ETV5 (P41161 whole entry): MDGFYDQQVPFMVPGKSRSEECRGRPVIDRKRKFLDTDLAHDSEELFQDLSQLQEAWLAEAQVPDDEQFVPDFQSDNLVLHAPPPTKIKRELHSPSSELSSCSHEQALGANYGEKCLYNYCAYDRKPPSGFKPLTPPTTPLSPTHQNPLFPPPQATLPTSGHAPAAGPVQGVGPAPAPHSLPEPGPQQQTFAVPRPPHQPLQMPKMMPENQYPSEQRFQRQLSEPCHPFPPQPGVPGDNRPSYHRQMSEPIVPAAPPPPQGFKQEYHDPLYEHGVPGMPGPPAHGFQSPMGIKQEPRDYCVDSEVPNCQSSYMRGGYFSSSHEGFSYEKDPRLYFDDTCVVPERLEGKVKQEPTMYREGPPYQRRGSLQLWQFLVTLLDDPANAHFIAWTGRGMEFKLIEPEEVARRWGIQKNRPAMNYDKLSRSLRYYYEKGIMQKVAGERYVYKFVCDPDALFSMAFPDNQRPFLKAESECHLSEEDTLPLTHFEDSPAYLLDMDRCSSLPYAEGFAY
# Sequence of HSF1 (Q00613 whole entry): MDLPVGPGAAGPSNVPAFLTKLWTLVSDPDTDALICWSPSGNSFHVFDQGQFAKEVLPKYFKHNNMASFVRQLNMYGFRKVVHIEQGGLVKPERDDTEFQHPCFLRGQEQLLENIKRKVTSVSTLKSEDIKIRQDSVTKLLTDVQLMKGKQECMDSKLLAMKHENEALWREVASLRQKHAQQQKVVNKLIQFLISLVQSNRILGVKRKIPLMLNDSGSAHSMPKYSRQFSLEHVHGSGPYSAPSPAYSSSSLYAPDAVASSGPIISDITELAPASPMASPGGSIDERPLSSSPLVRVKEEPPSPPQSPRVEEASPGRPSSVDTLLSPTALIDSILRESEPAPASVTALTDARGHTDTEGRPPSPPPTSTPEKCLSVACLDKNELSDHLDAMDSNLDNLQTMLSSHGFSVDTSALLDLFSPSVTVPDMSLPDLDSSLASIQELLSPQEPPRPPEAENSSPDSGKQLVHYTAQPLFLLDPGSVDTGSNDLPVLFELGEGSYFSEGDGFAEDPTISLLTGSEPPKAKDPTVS
# Sequence of CRX (O43186 whole entry): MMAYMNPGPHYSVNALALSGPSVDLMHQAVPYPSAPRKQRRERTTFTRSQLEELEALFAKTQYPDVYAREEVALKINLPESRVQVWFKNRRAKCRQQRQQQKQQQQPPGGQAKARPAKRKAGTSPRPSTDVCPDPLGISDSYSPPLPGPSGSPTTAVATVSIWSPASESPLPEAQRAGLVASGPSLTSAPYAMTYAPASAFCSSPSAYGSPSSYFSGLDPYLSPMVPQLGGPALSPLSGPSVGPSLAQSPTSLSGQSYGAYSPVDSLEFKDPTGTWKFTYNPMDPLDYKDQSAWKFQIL
# Sequence of ETV1 (P50549 whole entry): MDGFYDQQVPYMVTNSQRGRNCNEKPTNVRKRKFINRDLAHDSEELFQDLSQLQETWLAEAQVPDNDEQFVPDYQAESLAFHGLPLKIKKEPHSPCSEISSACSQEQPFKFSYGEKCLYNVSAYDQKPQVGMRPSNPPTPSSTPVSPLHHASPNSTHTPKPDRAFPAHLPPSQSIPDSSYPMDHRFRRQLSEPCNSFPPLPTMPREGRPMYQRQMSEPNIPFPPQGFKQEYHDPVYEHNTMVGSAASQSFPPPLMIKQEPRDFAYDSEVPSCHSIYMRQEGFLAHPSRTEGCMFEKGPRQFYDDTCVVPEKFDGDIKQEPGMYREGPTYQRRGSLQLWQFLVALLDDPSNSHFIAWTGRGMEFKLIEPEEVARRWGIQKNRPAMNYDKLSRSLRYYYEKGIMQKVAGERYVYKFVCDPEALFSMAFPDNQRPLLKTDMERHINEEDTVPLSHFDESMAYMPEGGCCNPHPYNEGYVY
# Sequence of ELF4 (Q99607 whole entry): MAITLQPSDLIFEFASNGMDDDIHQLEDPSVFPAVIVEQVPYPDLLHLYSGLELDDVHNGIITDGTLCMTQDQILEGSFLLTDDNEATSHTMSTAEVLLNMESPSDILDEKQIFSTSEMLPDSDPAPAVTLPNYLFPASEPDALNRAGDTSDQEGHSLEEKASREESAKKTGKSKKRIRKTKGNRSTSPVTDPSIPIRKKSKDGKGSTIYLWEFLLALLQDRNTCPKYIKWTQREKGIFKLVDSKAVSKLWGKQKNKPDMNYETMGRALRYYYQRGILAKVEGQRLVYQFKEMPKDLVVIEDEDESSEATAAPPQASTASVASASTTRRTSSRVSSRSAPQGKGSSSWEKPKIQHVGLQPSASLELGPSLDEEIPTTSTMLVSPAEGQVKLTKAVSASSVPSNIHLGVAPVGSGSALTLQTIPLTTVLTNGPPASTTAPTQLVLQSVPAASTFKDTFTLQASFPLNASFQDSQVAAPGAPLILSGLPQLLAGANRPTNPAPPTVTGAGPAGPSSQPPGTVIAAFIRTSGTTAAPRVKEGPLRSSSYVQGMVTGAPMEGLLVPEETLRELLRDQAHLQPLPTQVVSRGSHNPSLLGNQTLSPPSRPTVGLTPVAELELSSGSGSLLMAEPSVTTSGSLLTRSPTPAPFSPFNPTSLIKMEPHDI
sequence,measurement,setting,value
AATCCT,binding signal,FEV,"1.32 fold enrichment (6-mer frequency, TF over GST control)"
same,binding signal,ETV5,"1.43 fold enrichment (6-mer frequency, TF over GST control)"
same,binding signal,HSF1,"2.25 fold enrichment (6-mer frequency, TF over GST control)"
same,binding signal,SPIC,"1.3 fold enrichment (6-mer frequency, TF over GST control)"
same,binding signal,ELF4,"1.27 fold enrichment (6-mer frequency, TF over GST control)"
same,binding signal,ELK4,"1.33 fold enrichment (6-mer frequency, TF over GST control)"
same,binding signal,ETV2,"1.34 fold enrichment (6-mer frequency, TF over GST control)"
same,binding signal,ELF3,"1.25 fold enrichment (6-mer frequency, TF over GST control)"
same,binding signal,CRX,"3.32 fold enrichment (6-mer frequency, TF over GST control)"
same,binding signal,ETV1,"1.35 fold enrichment (6-mer frequency, TF over GST control)"
